Screening data from PubChem BioAssay.
HPGD inh: inhibitors of human 15-hydroxyprostaglandin dehydrogenase (HPGD); P15428; purified HPGD, NADH fluorescence kinetic, PGE2 substrate; Potency, µM, inactives show top-dose activity change, negative = inhibition, actives largely listed as inhibitors; 150,000 compounds, 4.3% hits; AID 894; also: potency is read from the fitted curve at half-maximal effect
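NADH formation kinetics: reaction with 30 uM PGE2 and 1 mM NAD+ (final), 20 nM enzyme, Tris-HCl pH 8 with Tween 20, after 15 min compound preincubation at room temperature. Fluorescence change, last versus first of five reads.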
PNC assembly inh: blocks assembly of the perinucleolar compartment. PC3M PTB-GFP, PNC prevalence imaging, 16 h; hits give low values. activity change (PNC), negative = inhibition, % at 10 µM. 140,000 compounds, 3.1% hits. AID 2417;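 active = readout at or below -70, meaning at least 70% loss of cells showing the perinucleolar compartment, a nuclear body marking cancer cells; inconclusive = readout between -30 and a set limit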;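 also: plate controls were DMSO wells for no effect and camptothecin positive control wells for full effect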
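PC3M cells stably expressing PTB-GFP, 750–1000 cells/well, treated 16 h at 37 °C with compound (23 nl of library stock), in duplicate. After paraformaldehyde fixation and Hoechst stain, imaged at 20x; PNC prevalence scored by image analysis.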
ALDH1A1 block: blocks purified human ALDH1A1 activity | P00352 | Purified ALDH1A1, NADH fluorescence, propionaldehyde substrate | Potency, µM (highest dose often 75.3 µM), for the others: at the top dose activity, negative = inhibition, usual class: inhibitors | 220,000 compounds, 7.3% hits | AID 1030;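 also: potency is read from the fitted curve at half-maximal effect; plate controls were no enzyme wells and a reference inhibitor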
Target sequence (P00352 whole entry, looked up): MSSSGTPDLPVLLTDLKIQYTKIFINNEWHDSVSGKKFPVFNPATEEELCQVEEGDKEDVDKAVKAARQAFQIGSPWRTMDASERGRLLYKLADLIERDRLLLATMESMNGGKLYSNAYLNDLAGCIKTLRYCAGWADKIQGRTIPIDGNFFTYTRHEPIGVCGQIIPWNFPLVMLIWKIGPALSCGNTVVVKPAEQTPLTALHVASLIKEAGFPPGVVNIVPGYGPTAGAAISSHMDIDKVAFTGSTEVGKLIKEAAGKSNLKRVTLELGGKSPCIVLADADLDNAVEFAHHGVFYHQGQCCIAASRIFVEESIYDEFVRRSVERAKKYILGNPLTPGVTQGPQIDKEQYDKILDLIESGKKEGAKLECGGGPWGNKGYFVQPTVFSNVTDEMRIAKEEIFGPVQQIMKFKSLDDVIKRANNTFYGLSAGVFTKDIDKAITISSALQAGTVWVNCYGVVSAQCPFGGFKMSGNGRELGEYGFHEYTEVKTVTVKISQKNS
The depositor's hits bear a star; ? = inconclusive; . = no result given; [ ] = another dose, or the depositor's remark. Only some compounds are listed: those with a hit (about 11% of all), similar ones and a draw of the others. Unless noted, calls follow the shape of the dose curve; as a rule, active = well fitted inhibition curve with a large enough effect (not every such curve was filed as active); inconclusive = small, poorly fitted or top-dose-only effect, or another doubt; inactive = no such curve, though single readings can be large or run the other way. Unless noted, % is scaled to controls: 0 for no effect and ±100 for the full control effect.

SMILES	HPGD inh	PNC assembly inh	ALDH1A1 block
CC(C)c1nc(SCC(=O)Nc2nc3c(s2)CCCC3)c2ccccc2n1	?	?	-5%
CCOc1cc2[nH]c(=O)n(CCCCC(=O)NCc3ccco3)c(=O)c2cc1OCC	?	5	?
COC(=O)CCC/C=C1/SCC(NC(=O)c2ccccc2)C1=O (stereo unspecified)	25µM*	14	7.9µM*
S=C(Nc1ccc(Nc2ccccc2)cc1)N1CCN(c2ncccn2)CC1	.	.	13µM*
Cc1ccc(C2=C/C(=C/c3cccs3)C(=O)O2)cc1	-10%	2	4%
CCn1c(CCNC(=O)c2ccc(Cl)c(Cl)c2)nnc1SCCOc1ccc(OC)cc1	-14%	-19	-11%
N=c1c2c(-c3ccccc3)c(-c3ccccc3)n(Cc3ccccc3)c2ncn1CCCn1ccnc1	-16%	-98*	0%
CCN(CC)C(=O)CSc1nc2cc3c(cc2c(=O)n1Cc1ccc(OC)cc1)OCO3	.	.	-12%
CCOC(=O)c1[nH]nc2c1C(=O)N(Cc1ccccc1)C2=O	8.9µM*	-26	?
CCC/C=C(\CCC)C(NS(=O)(=O)c1ccc(C(F)(F)F)cc1)c1ccc(C(=O)OC)cc1 (stereo unspecified)	-10%	.	-11%
COc1ccc(C(=O)CSc2nnc(-c3ccc(S(=O)(=O)N4CCOCC4)cc3)o2)cc1	-12%	-11	0.5µM*
CC(=O)Nc1ccc(Sc2ncccc2C(=O)Nc2ccc(F)cc2)cn1	-5%	35	12%
Cc1cc(/C=N\NC(=O)COc2cccc3cccnc23)c(C)n1-c1ccccc1	-16%	-14	14µM*
COc1ccc(-n2nc(C(=O)NCC(=O)NCC3CCCO3)c3ccccc3c2=O)cc1 (stereo unspecified)	-27%	-9	?
O=C(NCCCn1ccnc1)Nc1cccc2ccccc12	-21%	-100*	7%
O=C(CSc1nnc(Cc2ccccc2)o1)N1CCCc2ccccc21	?	-15	18µM*
Cc1cc(C)n2nc(C(=O)NC3CCCc4ccccc43)nc2n1 (stereo unspecified)	.	.	2%
CC1Cc2nc(SCC(=O)NC3CCCCC3)n(C)c(=O)c2S1 (stereo unspecified)	40µM*	-28	-102%
N#CCCCn1c(-c2ccccc2)noc1=O	0%	21	0%
CC(=O)C1=C(O)CC(C)(C)CC1=NCc1nc2ccccc2[nH]1	.	.	3%
COc1cccc(-n2nnc3c(=O)n(CC(=O)NCC4CCCO4)cnc32)c1 (stereo unspecified)	16µM*	?	-7%
CCCC1=C(C(=O)OCC)C(c2ccncc2)n2ncnc2N1 (stereo unspecified)	0%	-18	9%
CN(C)c1ccc(/C=N\NC(=O)c2csnn2)cc1	-17%	5	1µM*
Cc1ccc(NC(=O)C2CCN(S(=O)(=O)c3cccc4nonc34)CC2)nc1	.	-3	?
O=c1cc(CSc2nnc(COc3ccccc3Cl)o2)nc2sccn12	18µM*	-10	?
SMILES	HPGD inh	PNC assembly inh	ALDH1A1 block
COc1ccccc1N1CCN(C(=O)CCCn2c(=O)[nH]c3ccsc3c2=O)CC1	-4%	34	-3%
S=c1[nH]nc(-c2cccnc2)o1	-9%	-2	-11%
COc1ccc(NC(=O)CNc2cccc(C#N)c2)cc1Cl	-21%	?	?
O=C(NCC(c1cccs1)N1CCOCC1)c1ccccc1NS(=O)(=O)c1cc([N+](=O)[O-])ccc1Cl (stereo unspecified)	.	-22	6%
CCCCS(=O)(=O)/C=C\C=C/S(=O)(=O)CCCC	25µM*	?	4µM*
Cc1ccc(NC(=O)CSCc2ccco2)cc1	.	.	22µM*
NC(=O)Cn1c(=O)n(C2CCCCC2)c(=O)c2c3c(sc21)CCCCC3	-11%	22	?
N#C/C(=C\C=C\c1ccccc1[N+](=O)[O-])c1nc(-c2ccc3c(c2)OCO3)cs1	-9%	14	2%
Cc1ccc(C)c(NC(=O)CN(C)C(=O)[C@@H](NC(N)=O)C(C)C)c1	.	.	-2%
Brc1ccc(/C=N/Nc2ccccc2)cc1	?	6	-4%
N#CC1=C(N)N(c2ccc(Cl)c(Cl)c2)C(=O)C1	.	.	28µM*
CC1CCN(c2c(NCc3ccc(C(=O)N4c5ccccc5CC4C)cc3)c(=O)c2=O)CC1 (stereo unspecified)	13µM*	18	-11%
COc1cccc(C2(O)CCN(C(=O)C3CC3)CC2)c1	-12%	13	22µM*
COCCn1c(N)c(C(=O)NS(=O)(=O)c2ccc(C)cc2)c(=O)[nH]c1=O	.	.	16µM*
CC(C)CCN1CCN(Cc2cccc3cccnc23)CC1CCO (stereo unspecified)	.	.	2%
S=c1[nH]ncc2ccccc12	.	13	-4%
NC(=O)CCn1c2ccccc2c2ccccc21	.	.	-3%
N#C/C(=C\c1ccc(-c2ccccc2[N+](=O)[O-])o1)C(N)=O	.	.	4%
O=C(O)C1CCCCC1C(=O)Nc1ccccc1Cl (stereo unspecified)	-14%	5	2%
COc1ccc(C(C[N+](=O)[O-])c2c(-c3ccccc3)cc3ccccn23)c(OC)c1 (stereo unspecified)	22µM*	?	?
COc1ccc2sc3ccccc3c(=O)c2c1OC	6.3µM*	-19	-4%
Cc1ccccc1Nc1nc(N)nc(CSc2nnnn2-c2ccccc2)n1	-14%	-25	13µM*
COc1ccc(Br)cc1C(=O)Nc1ccccc1-c1ccccc1	.	-16	0%
CCOC(=O)N/N=C1/C[C@@H](O)[C@@H](O)[C@@H]2[C@@H]3C(=O)N(c4cccc(Oc5ccccc5)c4)C(=O)[C@H]3CC[C@H]12	.	.	6%[13.5 µM]
Cn1cnnc1Sc1cc(N2CCN(S(=O)(=O)c3ccc4ccccc4c3)CC2)ccc1[N+](=O)[O-]	-17%	56	0%
SMILES	HPGD inh	PNC assembly inh	ALDH1A1 block
COc1ccc(N(CC(=O)N/N=C/c2ccc3c(c2)OCO3)S(=O)(=O)c2ccccc2)cc1	.	.	-2%
Cc1ccc(S(=O)(=O)Nc2ccccc2CNc2ncc(Br)cc2Br)cc1	-18%	?	?
CN1CCc2cc3c(cc2[C@@H]1[C@@H]1C(=O)Oc2c1ccc1c2OCO1)OCO3	-7%	.	7%
CCOC(=O)c1noc(C)c1C(=O)Nc1nc(C)cc(C)n1	.	.	20µM*
O=C(NC(Cc1c[nH]c2ccccc12)C(=O)Nc1ccc(F)c([N+](=O)[O-])c1)c1cccs1 (stereo unspecified)	-3%	-119*	-6%
Cc1ccc(-c2[nH]c3ccccc3c2SCCNC(=O)c2cc3ccccc3oc2=O)cc1	-6%	67	-8%
CCCOC(=O)COC(=O)c1ccccc1NC(=O)c1ccccc1	-21%	11	?
COc1ccccc1C(=O)NCCCn1cc(Br)c(C)n1	2%	12	-4%
N#Cc1cc([N+](=O)[O-])ccc1N1CCCC1	-6%	34	?
O=C(c1ccc(NS(=O)(=O)c2cccs2)cc1)N1CCCCC1	11µM*	?	?
O=C(NC1CCCCC1)c1ccc(S(=O)(=O)c2ccccc2Cl)c([N+](=O)[O-])c1	-9%	-28	-8%
COc1ccc(N(CC(=O)Nc2cccnc2)S(C)(=O)=O)cc1	.	.	1%
